From PubChem BioAssay
An excerpt weighted towards active compounds, which were near 7.9% of everything screened.
HCV inhibitor – blocks hepatitis C virus; Potency, µM (highest dose often 41.8 µM), for inactives: at the highest dose activity change, negative = inhibition, usual class: inhibitors; AID 651820; 340,000 compounds, 3.4% hits; Huh7.5.1 HCVcc-Cre infection, luciferase reporter, 44 h; active = well fitted inhibition curve with a large enough effect; inconclusive = small, poorly fitted or top-dose-only effect, or another doubt; inactive = no such curve, though single readings can be large or run the other way; also: potency is read from the fitted curve at half-maximal effect
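HCVcc-Cre virus at an moi near 0.5 was added right after compound to cells cultured 4 h from seeding (1,000 cells/well). Luciferase activity was determined 44 h later, 15 min after substrate addition at RT.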
HCMV antiviral – inhibitors of human cytomegalovirus. 410,000 compounds, 4.5% hits. HFF cells, HCMV-luciferase reporter, 72 h; hits give low values. activity change, negative = inhibition, % at 57.5 µM. AID 1259415; in the data active = activity change below about -60%; inconclusive = no clear call, values can overlap the other calls; inactive = above about -39%
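After 16 h attachment at 37C, HFF cells received test compound and HCMV-luciferase (1 PFU/cell); reporter luminescence read 72 h later, data normalized against buffer-only and known inhibitor Salinomycin.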
LASV entry inh – Lassa virus entry inhibition; 300,000 compounds, 1.2% hits; Potency, µM (top dose mostly 37.9 µM), without a hit: top-dose activity change, negative = inhibition, most hits filed as inhibitors; Lassa virus pseudotype entry inhibition, cell reporter; calls by dose curve; tested in HEK293 cells; also: potency is read from the fitted curve at half-maximal effect; nearly all actives have a fitted effect of over 50% in size
FMDV antiviral – blocks foot and mouth disease virus | FMDV antiviral cell-based qHTS | Potency, µM (titrated, usually from 57.9 µM), inactives show at the top dose activity change, negative = inhibition, usual class: inhibitors | 410,000 compounds, 1.2% hits; calls by dose curve; tested in HEK293T cells; also: read-out not given here; potency is read from the fitted curve at half-maximal effect; nearly all actives have a fitted effect of over 45% in size
Marburg entry inh – Marburg virus entry inhibition; Potency, µM (highest dose often 37.8 µM), for the others: top-dose activity change, negative = inhibition, hits mostly inhibitors; 300,000 compounds, 1.8% hits; Marburg virus pseudotyped entry inhibition, cell reporter; calls by dose curve; tested in HEK293 cells; also: potency is read from the fitted curve at half-maximal effect
Starred values were filed as active, the others as inactive; ? = inconclusive; . = no result shown; ! = not active in a repeat; [ ] = remark or other dose. % is scaled to controls: 0 for no effect and ±100 for the full control effect.

SMILES	HCV inhibitor	HCMV antiviral	LASV entry inh	FMDV antiviral	Marburg entry inh
O=C(Nc1ccc2c(c1)OCO2)C1Cc2c(-c3ccc4c(c3)OCO4)ccnc2O1 (stereo not given)	.	-62*	.	-27%	.
COc1cc(C2c3cc4c(cc3OC(NNC(N)=S)C2C)OCO4)cc(OC)c1OC (stereo not given)	-12%	-81*	?	-19%	?
CC(=O)C(C)Oc1ccc2c3c(c(=O)oc2c1)CCCC3 (stereo not given)	?	62	26%	6%	?
CC1=C(C(=O)OC2CCCCCC2)C(c2ccc(Cl)cc2Cl)CC(=O)N1 (stereo not given)	.	-31	-18%[46.1 µM]	-21%	2%[46.1 µM]
Cc1ccc(S(=O)(=O)N2CCOCC2)cc1C(=O)NCCc1ccc(Cl)cc1	-24%	4	-6%[46.1 µM]	-17%	-26%[46.1 µM]
O=C(NC1CCN(C(=O)N2c3ccccc3Sc3ccccc32)CC1)c1ccccc1Cl	-10%	-37	-15%	.	16µM*
COc1ccc(S(=O)(=O)Nc2ccccc2C(=O)NC2CC2)cc1NC(C)=O	1%	31	.	8%	.
Cc1ccc(C)c(N2CCN(S(=O)(=O)c3ccc4c(c3)CC(C)N4C(=O)C3CC3)CC2)c1 (stereo not given)	?	?	?	-26%	?
O=C1OCC2=C1C(c1ccc(F)cc1)c1cc3c(cc1N2)OCCO3 (stereo not given)	5%	-85*	?	-15%	-43%[46.1 µM]
O=C(Nc1ccc2c(c1)OCCO2)c1cccc(Br)c1	-19%	150	-2%[46.1 µM]	1%	?
CC(=O)N1c2ccc(S(=O)(=O)N3CCC(C(=O)Nc4ccccn4)CC3)cc2CC1C (stereo not given)	?	?	.	-28%	.
CC(C)n1ncc2c(C(=O)NCc3cccnc3)cc(C3CC3)nc21	7.9µM*	-10	.	31%	.
O=S1(=O)CC(N2CC=CC2)CN1CCc1ccccc1 (stereo not given)	.	.	8%[46.1 µM]	.	.
CNc1nc(-c2ccc3c(c2)CCN3C(=O)c2ccc(F)cc2)cs1	?	-19	.	2%	.
COc1ccccc1/C=N/NC(=O)c1cccc(OC(F)(F)C(F)F)c1	18%	-13	-11%	20%	-4%
N=c1c(C(=O)NCc2ccccc2)cc2c(=O)n3ccccc3nc2n1Cc1ccco1	7.9µM*	26	-27%	-28%	11µM*
O=C(c1ccccc1)c1ccc(Cn2cc(CCCO)nn2)cc1	10µM*	?	.	-15%	.
O=C(NCCC1=CCCCC1)C1CCN(S(=O)(=O)c2cccc(C(F)(F)F)c2)CC1	11µM*	33	.	?	.
O=C(CN1C(=O)CCc2cc(S(=O)(=O)N3CCOCC3)ccc21)NCc1ccccc1Cl	.	32	5%[46.1 µM]	-1%	.
COc1ccc2nc(C)cc(Nc3ccc(N4CCOCC4)cc3)c2c1	?	-86*	-16%	.	?
O=S(=O)(c1ccc(-c2csc(=Nc3ccc(OC(F)(F)Cl)cc3)n2CCCO)cc1)N1CCCC1	.	-100*	?	?	?
COc1ccc(NC(=O)[C@@H](NC(=O)c2ccccc2)C(C)C)cc1S(=O)(=O)N1CCCCC1	-8%	6	-2%	-5%	0.11µM*
Cc1ccc(N(Cc2ccccc2)C(=O)c2cc(S(=O)(=O)N3CCOCC3)ccc2N2CCCC2)cc1	?	-61*	?	1%	?
COc1cc(NC(=O)c2csc(N)n2)cc(C(=O)Nc2cccc(C(F)(F)F)c2)c1	?	-67*!	.	25µM*	.
CC1=C2CCCC[C@@]23C2C(=O)N(C)C(=O)[C@@H]2ON3OC1 (stereo not given in full)	.	7	.	-9%	.
SMILES	HCV inhibitor	HCMV antiviral	LASV entry inh	FMDV antiviral	Marburg entry inh
NC(=S)N/N=C/c1ccccc1O	1%	-22	.	-10%	.
COc1ccc(C(=O)Nc2ccccc2-c2nnn(CC(=O)Nc3ccc4c(c3)OCCO4)n2)cc1	0%	-63*	22%	0%	-6%
Cc1c(C(=O)N2CCOCC2)c(S(=O)(=O)Nc2ccc(C(C)C)cc2)c(C)n1C	19%	31	-25%[46.1 µM]	39%	13%[46.1 µM]
CC(C)(C)n1nnnc1C(C1CC1)N1C(=O)C(=O)c2ccccc21 (stereo not given)	.	-77*	.	.	.
CCCCCN1C=CC(=C2C(=O)c3ccccc3C2=O)C=C1	-8%	-90*	.	2.8µM*	.
COc1ccc(-n2cc(CNCc3cccnc3)c(-c3cccc(F)c3)n2)cc1	0%	11	10%	30%	?
CCC(C)NC(=O)c1cn(CC)c2cc(N3CCN(C(=O)c4ccco4)CC3)c(F)cc2c1=O (stereo not given)	14µM*	-23	?	-18%	4%[46.1 µM]
O=C(NC1CCN(Cc2ccccc2Cl)CC1)c1ccccc1	-17%	-22	.	-13%	.
Cc1ccc([N+](=O)[O-])c(Oc2ncnc3c2oc2ccccc23)c1	.	18	8%[46.1 µM]	29%	.
O=C1C2=C(Nc3ccccc3SC2c2ccccc2C(F)(F)F)c2ccccc21 (stereo not given)	.	-94*	-13%[46.1 µM]	-1%	?
COC(=O)C1CCCCN1Cc1ccc2c(c1)CN(C(=O)c1ccc(F)cc1)CCO2 (stereo not given)	.	.	.	-8%	.
Nc1ccc(Cc2nc3cc4ccccc4cc3[nH]2)cc1	-16%	?	2.6µM*	.	?
COC(=O)c1cc(NC(=O)/C=C/c2ccc3c(c2)OCO3)cc(C(=O)OC)c1	?	27	?	-10%	?
CC(C(=O)N(C)C1CCS(=O)(=O)C1)N1C(=O)/C(=C/c2ccco2)SC1=S (stereo not given)	-21%	-93*	.	-12%	.
Cc1ccc2cccc(NC(=O)COc3ccccc3[N+](=O)[O-])c2n1	.	26	-20%[46.1 µM]	-21%	-22%[46.1 µM]
Cc1cc(C(=O)OCc2nnc(-c3ccccc3)o2)c(C)n1-c1ccccc1	14µM*	-3	?	?	-30%
CCCn1c(SCC(=O)NNC(=O)c2ccc(OC)cc2)nnc1C(C)C	16%	-7	-1%	-11%	7%[46.1 µM]
CCN(CC)C(=O)CSc1nc2ccccc2c(=O)n1CC1CCCCC1	?	?	?	-15%	?
N.N.N.N.N.N.N.N.N.N.N.N.N.N.O.O.[Ru+4].[Ru+5].[Ru+5]	.	.	-26%	.	?
CCOC(=O)N1CCN(C(=O)c2cn(CC)c3ccc(S(=O)(=O)N(C)C4CCCCC4)cc3c2=O)CC1	11%	0	.	7%	.
NS(=O)(=O)c1ccc(NC(=S)NCCc2ccccc2)cc1	24%	-32	-5%	22%	4%
COc1ccc(-c2coc3c(C(=O)Nc4ccc(OC)nc4)cccc23)c(C)c1	.	-32	.	?	.
CCc1ccc(-c2nc(CSCC(=O)NCc3ccc(C)cc3)c(C)o2)cc1	.	-39	11%[46.1 µM]	-11%	10%[46.1 µM]
Cc1cc(C(C)(C)C)oc1C(=O)N(CC(=O)NC1CCCC1)c1cccc(C(F)(F)F)c1	?	.	?	.	23µM*
O=C(Nc1cccnc1)c1ccc([N+](=O)[O-])o1	?	-29	.	-24%	.
CC(C)Oc1ccc(-c2cc(C(=O)NCCN3CCOCC3)c3ccccc3n2)cc1	10µM*	95	-11%	11%	-5%
CCN(CC)S(=O)(=O)c1cccc(NC(=O)CNc2cccc(S(=O)(=O)N3CCCC3)c2)c1	2.5µM*	-88*	?	-5%	?
COCCn1nnnc1C(C(C)C)N(Cc1ccccc1)Cc1cc2cc(OC)ccc2[nH]c1=O (stereo not given)	?	-18	?	0%	-7%[46.1 µM]
